Source: PubChem BioAssay (National Center for Advancing Translational Sciences (NCATS))
APEX1 inh – qHTS Assay for Inhibitors of the Human Apurinic/apyrimidinic Endonuclease 1 (APE1). Potency, µM (highest dose often 65.8 µM), for inactives: at the highest dose activity change, negative = inhibition, hits mostly inhibitors. recombinant APE1, TAMRA/BHQ-2 abasic DNA cleavage fluorescence. AID 2517, 2012. 350,000 tested, 0.35% active;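 also: plate controls were vehicle for no effect and reference inhibitor for full effect; nearly all actives have a fitted effect of over 55% in size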
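Incision of a quenched TAMRA/BHQ-2 THF abasic-site duplex (50 nM) by 0.75 nM APE1, after 15 min compound preincubation, measured as fluorescence increase over three 60 s reads. Values normalized to buffer, DMSO and NSC13755 control wells.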
POLK inh – qHTS for Inhibitors of Polymerase Kappa | purified Pol kappa, fluorescent DNA synthesis assay, 10 min | Potency, µM (top dose mostly 107 µM), for inactives: at the highest dose activity, negative = inhibition, hits mostly inhibitors | 400,000 tested, 0.53% active; also: % is scaled to controls: 0 for no effect and ±100 for the full control effect
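Pol kappa 10 nM + cpd, 15 min RT; start w/ substrate 50 nM final; fluorescence kinetic read, 0 and 10 min. Neg ctrl: buffer, no enzyme.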
Pol iota inh – qHTS for Inhibitors of Polymerase Iota | DNA polymerase iota (Homo sapiens), Q9UNA4 | Pol iota fluorescent replication assay, 10 min | Potency, µM (series often up to 115 µM), inactives show at the top dose activity, negative = inhibition, usual class: inhibitors | 390,000 tested, 1% active | AID 588590, 2011
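Fluorescent replication assay read twice, at 0 min and 10 min after adding 50 nM (final) substrate. Enzyme (10 nM) and compounds were first incubated 15 min at room temperature; enzyme-free buffer wells were negative controls.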
Pol eta inh – qHTS for Inhibitors of Polymerase Eta; DNA polymerase eta (Homo sapiens), Q9Y253; 390,000 tested, 1.2% active; Potency, µM (series often up to 114 µM), without a hit: at the highest dose activity change, negative = inhibition, usual class: inhibitors; recombinant Pol eta, fluorescent DNA replication assay; also: % is scaled to controls: 0 for no effect and ±100 for the full control effect
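Pol eta at 10 nM preincubated with compounds 15 min at room temperature; reaction started with fluorescent substrate (50 nM final) and read kinetically at 0 and 10 min.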
Pol beta inh – qHTS Assay for Inhibitors of DNA Polymerase Beta. Pol beta primer extension/strand displacement, fluorescence kinetic. Potency, µM (doses to about 114 µM), without a hit: at the top dose activity change, negative = inhibition, actives largely listed as inhibitors. 340,000 tested, 1.3% active. AID 485314, 2010; also: % is scaled to controls: 0 for no effect and ±100 for the full control effect
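Kinetic readout of DNA synthesis with strand displacement by Pol beta. Compound and 10 nM enzyme sit 15 min at room temperature; 50 nM substrate starts the reaction, read immediately and at 10 min.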
GLS inh – qHTS for Inhibitors of Glutaminase (GLS); GLS enzymatic activity, qHTS titration; AID 624170, 2012; 410,000 tested, 0.21% active; Glutaminase kidney isoform, mitochondrial (Homo sapiens), O94925; Potency, µM (top dose mostly 45.5 µM), for inactives: at the highest dose activity change, negative = inhibition, actives largely listed as inhibitors; also: % is scaled to controls: 0 for no effect and ±100 for the full control effect
Target sequence (O94925 whole entry, looked up, canonical isoform): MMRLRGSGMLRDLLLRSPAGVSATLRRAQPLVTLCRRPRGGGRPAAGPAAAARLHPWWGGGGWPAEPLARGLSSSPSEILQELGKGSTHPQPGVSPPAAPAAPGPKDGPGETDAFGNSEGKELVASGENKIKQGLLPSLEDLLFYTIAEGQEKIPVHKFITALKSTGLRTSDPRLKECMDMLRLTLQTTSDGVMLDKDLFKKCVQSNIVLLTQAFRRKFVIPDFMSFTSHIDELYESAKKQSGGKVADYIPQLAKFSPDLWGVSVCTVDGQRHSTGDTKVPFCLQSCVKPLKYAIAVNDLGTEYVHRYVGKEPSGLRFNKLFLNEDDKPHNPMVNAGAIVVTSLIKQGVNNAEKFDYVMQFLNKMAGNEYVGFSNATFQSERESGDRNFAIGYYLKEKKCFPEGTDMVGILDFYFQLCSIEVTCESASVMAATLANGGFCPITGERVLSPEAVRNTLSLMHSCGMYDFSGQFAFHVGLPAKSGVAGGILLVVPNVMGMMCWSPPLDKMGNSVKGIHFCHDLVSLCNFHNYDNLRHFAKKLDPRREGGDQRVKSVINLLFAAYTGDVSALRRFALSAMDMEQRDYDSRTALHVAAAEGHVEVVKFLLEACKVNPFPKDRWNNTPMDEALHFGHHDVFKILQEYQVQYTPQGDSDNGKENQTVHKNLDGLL
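Human kidney-isoform GLS in 45 mM KH2PO4 pH 8.2, 0.02% Tween-20, with compound, started with 1mM L-Glutamine (added stock). Glutamate oxidase/HRP/Amplex red coupled fluorescence read at start and after 30 min at RT.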
Starred values were filed as active, the others as inactive. Rows were chosen to be rich in hits. Some 2.4% of all compounds tested hit in one or more screens of this group. Calls follow the shape of the dose curve; as a rule, active = well fitted curve in the direction sought with a large enough effect; inconclusive = small, poorly fitted or top-dose-only effect, or another doubt; inactive = no such curve, though single readings can be large; an effect the other way counts as inactive or inconclusive. Potency is read from the fitted curve at half-maximal effect.

COc1ccc(CCC(C)NCC(C)c2ccccc2)cc1 (stereo unspecified) was read as APEX1 inh -24.3%, POLK inh -0.2%, Pol iota inh 21.0%, Pol eta inh -11.8%, Pol beta inh -34.6% and GLS inh 0.4%.
For c1coc(-c2ccnc(-n3cccc3)n2)c1 the results were APEX1 inh -0.3%, POLK inh -3.6%, Pol iota inh 1.9%, Pol eta inh -8.5%, Pol beta inh 24.7% and GLS inh -0.4%.
For CCC(=O)Nc1cc2c3c(c1)CCN3C(=O)CC2 the results were APEX1 inh 25.3%, POLK inh 79.4µM*, Pol iota inh inconclusive, Pol eta inh 7.7%, Pol beta inh 37.5% and GLS inh 4.9%.
`NC(=O)[C@@H]1CCCNc2c(F)cc([N+](=O)[O-])cc2C(=O)N[C@@H](CCC(=O)O)C(=O)N[C@@H](CO)C(=O)N1` gave APEX1 inh 11.6%, POLK inh -20.6%, Pol iota inh inconclusive, Pol eta inh 2.6%, Pol beta inh 11.3% and GLS inh -2.1%.
For Cc1c(-c2ccnc3cc(C(=O)O)nn23)cnn1C the results were APEX1 inh 5.5%, POLK inh -2.5%, Pol iota inh 9.0%, Pol eta inh inconclusive, Pol beta inh 95.8% and GLS inh 7.94µM*.
`COc1ccc(NC(=O)c2sc3nc(N4CCOCC4)c4c(c3c2N)CC(C(C)C)OC4)c(OC)c1` (stereo unspecified) gave APEX1 inh -4.1%, POLK inh 0.1%, Pol iota inh 12.5%, Pol eta inh -17.8%, Pol beta inh 7.2% and GLS inh -13.3%.
For Cc1ccc(C)c(S(=O)(=O)Nc2cc(SCC(=O)O)c(O)c3ccccc23)c1 the results were APEX1 inh -11.6%, POLK inh -22.5%, Pol iota inh 8.91µM*, Pol eta inh 22.4µM*, Pol beta inh 79.4µM* and GLS inh inconclusive.
For CC(=O)c1cccc(NC(=O)c2cc3c(s2)-c2c(C)cccc2OC3)c1 the results were POLK inh -2.6%, Pol iota inh -11.1%, Pol eta inh -3.6%, Pol beta inh 14.1% and GLS inh 4.9%.
For S=c1[nH]nc(-c2ccccc2)n1/N=C/c1ccc(Cl)cc1 the results were APEX1 inh 28.5%, POLK inh -2.7%, Pol iota inh 12.7%, Pol eta inh inconclusive, Pol beta inh 2.9% and GLS inh 15.8µM*.
Screening Cc1cc(C(=O)Nc2sc3c(c2C#N)CCC3)no1 returned APEX1 inh inconclusive, POLK inh -42.3%, Pol iota inh inconclusive, Pol eta inh 79.4µM*, Pol beta inh inconclusive and GLS inh 25.8%.
For O=c1cc(CSc2nnnn2-c2ccccc2)nc(Nc2ccc(F)cc2)[nH]1 the results were APEX1 inh -3.5%, POLK inh inconclusive, Pol iota inh 44.7µM*, Pol eta inh inconclusive, Pol beta inh 44.7µM* and GLS inh 0.0%.
CC(=O)Nc1ccc(S(=O)(=O)NCCC(=O)OCC(=O)N2CCN(C(=O)c3ccco3)CC2)cc1 was read as APEX1 inh inconclusive, POLK inh -32.1%, Pol iota inh 44.7µM*, Pol eta inh inconclusive, Pol beta inh 44.7µM* and GLS inh -3.3%.
`O=C(Cn1cnc2c(nnn2Cc2ccc(Cl)cc2)c1=O)OCc1ccccc1` gave APEX1 inh -6.3%, POLK inh -7.1%, Pol iota inh 9.5%, Pol eta inh 3.0%, Pol beta inh 15.7% and GLS inh 14.5%.
CCNC(=O)c1nc[nH]c1C(=O)NCC was read as APEX1 inh -1.7%, POLK inh -2.5%, Pol iota inh 14.2%, Pol eta inh -9.2%, Pol beta inh -22.0% and GLS inh 4.9%.
